{"source": "PubChem BioAssay (EPA / NIEHS)", "note": "Results filed as inconclusive are left out. The source made the active and inactive calls. The calls were made as follows: active = hit-call score of the fitted dose curve at least 0.9, where 1 is the maximum; inconclusive = response in the unintended direction; inactive = score below 0.9."}
{"assay": "STM_H9_NormalizedViability: Cytotoxicity Assessment at 120 hours in the Stemina devTOX quickPredict H9 human embryonic stem cell (hESC)-based Assay (AID 2283784)", "experimental": "STM_H9_viability utilizes undifferentiated H9 cells to measure cell viability.STM_H9_NormalizedViability is a component calculated in the STM_H9_viability assay. It measures cell viability using background corrected relative fluorescence units (RFU) value from the CellTiterFluor Assay normalized to the value of the 0.1% DMSO neutral control treatment (by 96-well plate)Data from the assay component STM_H9_Viability was analyzed at the assay endpoint STM_H9_Viability_Norm in the positive analysis fitting direction relative to DMSO as the negative control and baseline of activity. Using a type of viability reporter, loss-of-signal activity can be used to understand viability.\nH9 hESCs maintained in a pluripotent state were exposed to test compound for 72h with chemical replenishment with media replacement every 24h. Cell-conditioned media from the final 24-h treatment period was collected for analysis of the targeted biomarker, and cell viability of the corresponding cell layer was assessed. The chemical library was tested in blinded fashion. Each test plate included 1uM Methotrexate (MTX; Selleck Chemicals, Houston, Texas) as a positive reference, 5 nM MTX as a negative reference, 0.1% DMSO as the neutral (vehicle) control, and sample-level media blanks.H9 cell-conditioned media from the final 24-h treatment period was collected for analysis of the targeted biomarker and cell viability was measured from the corresponding cell layer. Cell viability was measured using the CellTiter-Fluor assay (Promega, Madison, Wisconsin) based on proteolytic cleavage of a substrate to fluorescent signal proportional to the number of living cells. The cell viability Relative Fluorescence Unit (RFU) was background corrected and normalized to mean RFU of the neutral control (0.1% DMSO). The collected H9-cell-conditioned media samples were processed for targeted biomarker analysis as described (Palmer et al., 2013). Briefly, spent media samples were deproteinized (40% acetonitrile) and processed for UPLC-HRMS. Data acquisition was performed using 4 separate UPLC-HRMS systems, consisting of an Agilent 1290 Infinity LC system (Agilent Technologies) interfaced with an Agilent high-resolution mass spectrometer (models G6520A, G6520B, G6530A, and G6224A). A Waters Acquity UPLC BEH Amide column (2.1mm x 50mm, 1.7lm particle size; Waters, Milford, Massachusetts) maintained at 40C was applied for separation of metabolites using a 6.5min solvent gradient with 0.1% formic acid in water and 0.1% formic acid in acetonitrile (1.0ml/min flow rate). Data were acquired using MassHunter Acquisition software (version B 04.00, Agilent Technologies). The extracted ion chromatogram (EIC) areas for ORN, CYSS, and their respective spike-in C13-standards were determined using the Agilent MassHunter Quantitative Analysis software, version B.05.00 or newer (Agilent Technologies), and data were normalized as described in Palmer et al. (2017)."}
{"smiles": "NC(=O)N1c2ccccc2C=Cc2ccccc21", "outcome": "inactive"}
{"smiles": "O=c1[nH]cnc2c1ncn2[C@H]1CC[C@@H](CO)O1", "outcome": "inactive"}
{"smiles": "O=C1CN(N=Cc2ccc([N+](=O)[O-])o2)C(=O)N1", "AC50": "3.4 µM (active)"}
{"smiles": "CC[C@H](C)C(=O)O[C@H]1C[C@H](O)C=C2C=C[C@H](C)[C@H](CC[C@@H](O)C[C@@H](O)CC(=O)O)[C@H]21", "outcome": "inactive"}
{"smiles": "CCN(CC)C(=S)SSC(=S)N(CC)CC", "AC50": "0.309 µM (active)"}
{"smiles": "CCCC(CCC)C(=O)O", "AC50": "340 µM (active)"}
{"smiles": "Cc1ncc([C@@H](CCCCCCc2ccc3c(n2)NCCC3)CC(=O)O)cn1", "outcome": "inactive"}
{"smiles": "CCCCCCCCCC", "outcome": "inactive"}
{"smiles": "O=S1(=O)CCCO1", "outcome": "inactive"}
{"smiles": "COS(C)(=O)=O", "AC50": "70.5 µM (active)"}
{"smiles": "Cn1cc[nH]c1=S", "outcome": "inactive"}
{"smiles": "CC(C)C(=O)Nc1ccc([N+](=O)[O-])c(C(F)(F)F)c1", "AC50": "65.6 µM (active)"}
{"smiles": "COc1cc2c(c(OC)c1OC)-c1ccc(OC)c(=O)cc1[C@@H](NC(C)=O)CC2", "AC50": "0.0165 µM (active)"}
{"smiles": "Nc1ccn([C@@H]2O[C@H](CO)[C@@H](O)[C@@H]2O)c(=O)n1", "AC50": "0.27 µM (active)"}
{"smiles": "Cc1nc(-c2ccccn2)ncc1C(=O)Nn1cc(C)c2cc(F)ccc21", "outcome": "inactive"}
